According to PubChem BioAssay:
A number with no mark means an inactive call.

Assay: A549 lung cancer cell viability effects, profiling panel, resazurin fluorescence, 24 h, PK04 Diversity Set (AID 1171); further: test concentration not given here
Conditions: higher = more signal, called active from +8 up or from −8 down

Compound	z-score
C=C(CCCC)C(=O)CC[C@@H](OC(=O)c1ccccc1-c1ccccc1C(=O)O)c1ccc(OCCO)cc1	0.128
O=C(CS)NCCCCCCNC(=O)[C@@H]1C[C@@H]2C(=O)N[C@@H](Cc3ccccc3)C(=O)N2[C@@H]1c1cccc(OCCO)c1	-0.436
CC(C)C(O)C1C=CC2C(=O)N(c3ccccc3)C(=O)C2N1Nc1ccc([N+](=O)[O-])cc1 (centres undefined)	-0.397
CC(C)N1C(=O)[C@@]2(Cc3ccccc31)c1ccccc1C(=O)N(Cc1ccccc1Cl)[C@H]2c1ccc(CO)cc1	0.458
C=CCC(OC(C)=O)[C@@H]1[C@@H](N(Cc2cc3ccccc3o2)C(=O)c2cccc3ccccc23)c2cc(OCCCO)ccc2N1C(=O)c1ccc(-c2ccccc2)cc1 (some centres undefined)	-0.808
C=CCC(OC(C)=O)[C@@H]1[C@@H](N(Cc2ccc(-c3ccccc3)cc2)C(=O)Cc2ccc(OC)cc2)c2cc(OCCCO)ccc2N1C(=O)Cc1ccc2ccccc2c1 (some centres undefined)	-0.599
Cc1ccc(S[C@]2(C(=O)O)CC(=O)N(C(C)C)[C@@H]2c2ccc(CO)cc2I)cc1	0.667
O=C1O[C@@H](c2ccccc2)[C@@H](c2ccccc2)N2[C@@H](c3ccccc3OCCO)[C@]3(C(=O)Nc4ccc(C#CC5=CCCCC5)cc43)[C@@H](C(=O)N3CCCCCCC3)[C@H]12	-0.312
O=C1OCCC/C=C\[C@H]2OC34C=CCN(Cc5ccccc5)C(=O)[C@H]3N(CCCO)C(=O)[C@@H]4C12 (some centres undefined)	0.0483
